hcDAF-12 act: H. contortus DAF-12 activation, primary screen; HEK293 hcDAF-12 lit1-tk-luc reporter, luminescence; 0% DMSO, 100% Δ7-dafachronic acid; activation, % at 6.8 µM; hit rate 1.4% among 370,000;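 active means activation above the mean of all tested compounds plus 3 SD, cut at about 5.5% in these data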;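 further: 100% = response to 3 µM Δ7-dafachronic acid high control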
DAX1 inh-1: inhibitors of human orphan nuclear receptor DAX1 (NR0B1); P51843; HEK293 Gal4-DAX1 luciferase reporter, luminescence; inhibition, % at 6.75 µM; hit rate 0.99% among 340,000; AID 504766;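 active means inhibition above the mean over all tested compounds plus 3 SD, cut at about 4.2% in these data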;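 further: 0% = DAX1-transfected cells with DMSO and 100% = empty-vector control cells with DMSO; inhibition shows as a rise in luminescence from relieved DAX1 repression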
Target sequence (P51843 207-470 limits assumed): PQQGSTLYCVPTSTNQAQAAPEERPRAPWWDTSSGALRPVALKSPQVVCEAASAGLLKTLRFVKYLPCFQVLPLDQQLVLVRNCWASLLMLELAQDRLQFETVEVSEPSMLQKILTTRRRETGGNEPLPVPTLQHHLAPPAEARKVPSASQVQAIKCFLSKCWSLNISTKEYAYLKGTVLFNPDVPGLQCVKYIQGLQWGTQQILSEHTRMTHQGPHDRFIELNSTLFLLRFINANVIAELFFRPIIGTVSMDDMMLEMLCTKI
AHR activator: human AHR activation; P35869; hit rate 2.5% among 320,000; AID 2796; activation, % at 5 µM; AHR-responsive luciferase reporter cells, luminescence; in the data active means activation above about 47%;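 further: 0% = vehicle wells and 100% = reference agonist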
ssDAF12 agonist: activates DAF-12 receptor from parasite S. stercoralis; HEK293 ssDAF-12/GRIP1 lit1-tk-luc reporter, luminescence; % of 3 µM dafachronic acid response; activation, % at 6.8 µM; hit rate 1% among 370,000;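 active means activation above the mean over all tested compounds plus 3 SD, cut at about 0.9% in these data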;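 further: 0% = DMSO-only wells and 100% = 3 µM delta7-dafachronic acid wells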
DAX1 inh-2: blocks DAX1 repression of SF-1 activated StAR promoter. HEK293T StAR-luciferase reporter, SF-1/DAX-1 repression relief. inhibition, % at 6.8 µM. hit rate 1.1% among 370,000. AID 652010;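 active means inhibition above the mean over all tested compounds plus 3 SD, cut at about 3.6% in these data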;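 further: 0% = DAX-1 cells with DMSO and 100% = cells lacking DAX-1 with DMSO; higher inhibition means more luminescence from relief of DAX-1 repression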
hgDAF12 agonist: agonists of H. glycines DAF-12 nuclear receptor; HEK293 GAL4-hgDAF12 UAS-luciferase reporter, agonist luminescence; normalized to butyrate control; hit rate 1.8% among 370,000; AID 687014; activation, % at 6.8 µM;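 active means activation above a cutoff set at the mean of all screened compounds plus 3 SD, cut at about 10% in these data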;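 further: 0% = DMSO wells and 100% = sodium butyrate wells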
An asterisk follows results filed as active; . = no result given. Shown are actives, neighbours in structure and some others; about 5.7% of the full set was active somewhere.

SMILES	hcDAF-12 act	DAX1 inh-1	AHR activator	ssDAF12 agonist	DAX1 inh-2	hgDAF12 agonist
CCOC(=O)c1ccccc1NC(=O)COC(=O)c1cc([N+](=O)[O-])ccc1N1CCOCC1	-2	1	1	-1	1	-2
COc1ccc(N=Cc2c(O)n(-c3cccc(C)n3)c(=O)c3ccccc23)c(OC)c1	-1	5.2*	-1	-2	0	0
CCc1nc(SCC(=O)c2ccccc2)c2ccccc2n1	2	0	51*	-1	-2	3
COc1ccc(C2=NOC(C(=O)NCc3ccco3)C2)cc1 (centres undefined)	2	-1	7	-1	-2	12*
CC(=O)N1CCn2c3c(c4cc(C)ccc42)CCCC31 (centres undefined)	0	-1	35	-2	1	5
COC(=O)[C@]12C[C@H](CC(=O)N3CCN(C(=O)c4ccco4)CC3)C(=O)N(CCc3ccc(OC)c(OC)c3)C1=C[C@H](C(C)(C)C)O[C@@H]2C	-4	.	.	-1	0	-4
O=C(CSc1nc2ccccc2[nH]1)c1ccc2c(c1)OCO2	-1	6.0*	13	-1	0	5
COc1ccccc1CCC(=O)OCC(=O)NC1CCCC1	0	-1	2	-1	3.7*	-2
COc1ccc([N+](=O)[O-])cc1C(=O)Nc1ccc(Cc2ccncc2)cc1	0	0	72*	0	0	4
Cc1ccc(Nc2nc(N)c([N+](=O)[O-])c(NCCO)n2)cc1C	1	4.4*	81*	0	0	2
CC(=O)c1ccc(NC(=O)CSc2n[nH]c(-c3cccnc3)n2)cc1	-1	1	3	-1	0	3
c1ccc(Oc2cc(-c3ccccc3)ncn2)cc1	2	2	5	-1	1	7
O=C(O)c1cc(-c2cc3ccccc3o2)nn1-c1ccccc1	5.8*	1	11	2.5*	0	2
Cc1ccc(C(=O)OCC(=O)N(Cc2ccccc2)C(C)C)cc1C	0	1	2	-1	0	-1
Cc1c(C(=O)NNC(=O)c2ccccc2O)oc2ccccc12	5.8*	-1	.	1	2	7
O=C(N/N=C/C1CC2CCC1C2)C1CC1 (centres undefined)	2	0	46	-1	3.7*	1
CCN(CC)c1ccc(C(=S)NC2CCCCC2)cc1	-2	-1	16	-1	-1	2
Cc1ccc(-c2nnc(-c3cccc(Br)c3)o2)cc1	2	1	23	-1	2	7
O=C(Nc1cccc(Cl)c1)c1cnccn1	-1	0	1	0	0	3
O=C(Cc1ccc([N+](=O)[O-])cc1)N1N=C(c2ccncc2)CC1(O)C(F)(F)F (centres undefined)	-1	1	5	-1	0	-2
O=C(CN(c1ccccc1)S(=O)(=O)c1ccccc1)Nc1ccc(F)cc1	-2	-1	5	-1	0	0
CCOC(=O)c1c(NC(=O)COC(=O)c2cc(OC)c(OC)cc2[N+](=O)[O-])sc(C)c1C	3	2	4	1.4*	0	-1
Cc1ccc2oc(=O)c3cnn(CC(=O)N4CCc5ccccc5C4)c3c2c1	1	6.3*	1	-1	0	3
CCCC(=O)Nc1ccc2c(c1)c1ccccc1n2CC	-3	1	69*	-1	-1	-2
Cc1cc(C)n(Cc2ccccc2)c(=O)c1S(=O)(=O)c1ccccc1	0	1	3	-1	0	1
Nc1ccccc1-c1nnc(-c2ccc(-c3ccccc3)cc2)o1	3	1	76*	0	2	10
O=C(CCCc1cccs1)Nc1nc2c(s1)CCCC2	4	4	29	1.0*	2	5
Cc1ccc(-c2nc(NCCCO)c3ccccc3n2)cc1	4	1	33	0	0	4
C=CCNc1nc(NCc2ccccc2)c(C#N)c2c1CN(C)CC2	5	1	54*	1	0	-3
COc1ccc(N2C(=O)[C@@H]3[C@H](C2=O)[C@H]2c4ccccc4C=CN2[C@@H]3C(C)=O)cc1	4	0	51*	-1	0	0

Bioassay records from PubChem BioAssay.
